Only some compounds are listed: those with a hit (about 4.1% of all), similar ones and a draw of the others.
DAX1 inh-1: DAX1 (NR0B1) inhibitors, primary screen, cell-based, HEK293, Gal4-DAX1, luciferase luminescence | hit rate 0.99% among 340,000 | HEK293 Gal4-DAX1 luciferase reporter | inhibition, % at 6.75 µM | Nuclear receptor subfamily 0 group B member 1 (Homo sapiens), P51843;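 active = inhibition above the mean over all tested compounds plus 3 SD, cut at about 4.2% in these data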;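 also: 0% = DAX1-transfected cells with DMSO and 100% = empty-vector control cells with DMSO; inhibition shows as a rise in luminescence from relieved DAX1 repression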
Target sequence (P51843 207-470 limits assumed): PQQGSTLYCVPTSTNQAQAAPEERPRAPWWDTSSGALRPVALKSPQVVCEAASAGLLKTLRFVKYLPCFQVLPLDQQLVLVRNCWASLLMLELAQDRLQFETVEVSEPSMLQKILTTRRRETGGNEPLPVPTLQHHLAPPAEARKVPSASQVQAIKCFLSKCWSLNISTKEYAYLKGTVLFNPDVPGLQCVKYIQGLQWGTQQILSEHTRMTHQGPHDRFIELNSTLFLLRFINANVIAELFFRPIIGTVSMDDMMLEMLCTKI
hcDAF-12 act: H. contortus DAF-12 nuclear receptor activators, primary screen, cell-based, luminescence, HEK293, lit1-tk-luc reporter | activation, % at 6.8 µM | hit rate 1.4% among 370,000 | AID 652067, 2013 | HEK293 hcDAF-12 lit1-tk-luc reporter; 0% DMSO, 100% Δ7-dafachronic acid;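 active = activation above the mean of all tested compounds plus 3 SD, cut at about 5.5% in these data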;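 also: 100% = response to 3 µM Δ7-dafachronic acid high control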
hgDAF12 agonist: H. glycines DAF-12 receptor agonists, primary screen, cell-based, luminescence, HEK293, GAL4 fusion, UAS-luciferase | Nuclear hormone receptor DAF-12 (Heterodera glycines), GAL4 fusion | HEK293 GAL4-hgDAF12 UAS-luciferase reporter, agonist luminescence; normalized to butyrate control | activation, % at 6.8 µM | hit rate 1.8% among 370,000;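 active = activation above a cutoff set at the mean of all screened compounds plus 3 SD, cut at about 10% in these data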;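 also: 0% = DMSO wells and 100% = sodium butyrate wells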
ssDAF-12 act: S. stercoralis DAF-12 nuclear receptor activators, primary screen, cell-based, luminescence, HEK293, GRIP1 co-expression, lit1-tk-luc; Nuclear hormone receptor DAF-12 (Strongyloides stercoralis); HEK293 ssDAF-12/GRIP1 lit1-tk-luc reporter; % of 3 µM dafachronic acid response; activation, % at 6.8 µM; hit rate 1% among 370,000;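 active = activation above the mean over all tested compounds plus 3 SD, cut at about 0.9% in these data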;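 also: 0% = DMSO-only wells and 100% = 3 µM delta7-dafachronic acid wells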
DAX1 inh-2: DAX1 (NR0B1) inhibitors on StAR promoter, primary screen, cell-based, luminescence, SF-1 (NR5A1), full-length DAX-1. HEK293T StAR-luciferase reporter, SF-1/DAX-1 repression relief. inhibition, % at 6.8 µM. hit rate 1.1% among 370,000;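 active = inhibition above the mean over all tested compounds plus 3 SD, cut at about 3.6% in these data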;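 also: 0% = DAX-1 cells with DMSO and 100% = cells lacking DAX-1 with DMSO; higher inhibition means more luminescence from relief of DAX-1 repression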
* hit, by the source's call; / = no result given.

SMILES	DAX1 inh-1	hcDAF-12 act	hgDAF12 agonist	ssDAF-12 act	DAX1 inh-2
COc1cccc2sc(Nc3nnc(-c4cccs4)o3)nc12	-1	4	6	0	0
COc1ccc(Cc2c(C3CCCCC3)nc3ccc(Cl)cn23)c(C)c1	/	-2	6	-1	1
Cn1cccc1C(=O)NCC(c1ccco1)N1CCCCC1 (centres undefined)	0	0	0	-2	2
CCOc1ccc(CCNC(=O)CCNC(=O)c2ccccc2Cl)cc1OCC	0	0	-2	-1	0
O=C(N/N=C/CCc1ccccc1)c1ccccc1	1	1	11*	0	3
O=C(CN(Cc1ccccc1)C(=O)CCC(=O)Nc1ccccn1)NCc1ccc(F)cc1	0	0	-1	0	0
Nc1nc(CN2CCCCCC2)nc(Nc2ccccc2)n1	0	-1	0	0	-1
CC(=O)c1ccc(NC(=O)c2cc(C)nc3ccccc23)cc1	4.4*	0	9	-1	1
COc1ccc(C(=O)CNc2ccc3ccccc3c2)cc1	/	5.9*	9	0	0
C=CCOc1ccccc1CN(CCc1ccccc1)C(=O)c1cccc(S(C)(=O)=O)c1	1	-3	-1	-1	-1
CC1(C)CC2(CC(C)(C)N1)OC(=O)N1CCc3ccccc3C12C (centres undefined)	4.2*	1	2	0	-1
O=C(NCCc1ccccc1)c1cnc2ccccc2n1	1	5	13*	0	1
COc1ccc(OCc2cc(C(=O)N3CCN(CC4CC4)CC3)no2)c(Cl)c1	2	1	8	-1	3.6*
CCc1nc2ccc(C(=O)N3CCCCC3)cn2c1N(CCC(C)C)CCN(C)C	/	-1	0	-1	0
COc1ccc(S(=O)(=O)N2CCOCC2)cc1NC(=O)Cc1ccc(F)cc1	-1	0	-2	-1	-1
COc1ccc(NC(=O)c2cc(C(C)C)on2)cc1OC	5.0*	0	3	-1	0
O=C1C=CC(=O)N1c1ccccc1N1C(=O)C=CC1=O	4.3*	-2	-1	0	4.0*
COc1ccc(OC)c(NC(=O)CSc2nncc3ccc(OC)c(OC)c23)c1	4	-2	-3	-1	0
COC(=O)C1CN(Cc2cn(Cc3ccc(C)cc3)nn2)CCS(=O)(=O)N1Cc1ccc(F)cc1 (centres undefined)	/	-3	-4	-2	-1
CC(NC(=O)Cc1ccccc1F)c1ccc(F)cc1 (centres undefined)	4.8*	-2	-1	0	1
Cc1ccc(NC(=O)c2cnn(-c3ccccc3)c2C)cc1	2	4	11*	1.1*	2
CCN1CCN(c2ncnc3c2cnn3-c2ccccc2)CC1	3	-1	7	-1	3
O=C(CCCc1ccccn1)c1ccc(-c2ccccc2)cc1	2	2	6	0.9*	1
Cc1nc(-c2ccc(C(=O)Nc3cccc(Br)c3)cc2)cs1	-3	2	11*	-1	0
NNC(=O)c1ccc(COc2ccc3c(c2)CCC3)o1	1	-1	11*	-1	0
CCCCN1CN2Cc3ccc(C)cc3C2CS1(=O)=O (centres undefined)	/	-1	-2	-1	1
Fc1ccc(-c2ncc3ccccn23)cc1	0	2	5	-1	0

Source: PubChem
